Shiga toxin inh: Shiga toxin inhibition; inhibition, % at 38.7 µM; Vero cells, Shiga toxin protein synthesis inhibition reporter; AID 2315; hit rate 9.2% among 290,000; in the data active = inhibition mostly above about 28%, no sharp cut-off; inactive = mostly below about 43%; note: 0% is about no effect
Cycloheximide cs: affects cycloheximide protein synthesis inhibition readout, counter-screen | cell reporter, cycloheximide protein synthesis inhibition counterscreen | hit rate 12% among 300,000 | max response, % | AID 2314; in the data active = max response mostly above about 13%, no sharp cut-off; inactive = mostly below about 14%; note: read at 38.3 µM for the half of the compounds with a filed dose; 0% is about no effect
HCMV antiviral: inhibitors of human cytomegalovirus. AID 1259415. hit rate 4.5% among 410,000. HFF cells, HCMV-luciferase reporter, 72 h; hits give low values. activity change, negative = inhibition, % at 57.5 µM; in the data active = activity change below about -60%; inconclusive = no clear call, values can overlap the other calls; inactive = above about -39%; note: % is set by controls: 0 for no effect and ±100 for the full control effect
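Two compound doses tested in HFFs infected with HCMV-luciferase, MOI 1 PFU/cell, 72 h at 37C. Lysate luminescence read with OneGlo; data normalized against buffer-only and 10uM Salinomycin inhibitor controls.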
Pf growth 96h: inhibits malaria parasite growth, 96 h; AID 504834; hit rate 6.9% among 320,000; P. falciparum luciferase reporter growth, 96 h; Potency, µM (top dose mostly 28.7 µM), without a hit: top-dose activity change, negative = inhibition, hits mostly inhibitors; note: potency is the fitted concentration of half-maximal effect; % is set by controls: 0 for no effect and ±100 for the full control effect
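Plates of compound plus infected erythrocytes (2% hematocrit, 0.05% parasitemia final) incubate 96 hours, 37 C, 5% CO2. Detection reagent added; reduced luminescence from the parasites' luciferase reporter flags inhibition.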
Pf growth 48h: inhibits P. falciparum growth in the first generation, 48 h; P. falciparum luciferase growth in erythrocytes, 48 h; Potency, µM (titrated, usually from 28.7 µM), for the others: top-dose activity change, negative = inhibition, usual class: inhibitors; hit rate 5.9% among 310,000; AID 504832; note: potency is the fitted concentration of half-maximal effect; % is set by controls: 0 for no effect and ±100 for the full control effect
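Growth was read as firefly luciferase luminescence after a 48 h, 37 C, 5% CO2 exposure of compounds to reporter-bearing P. falciparum cultures (0.1% parasitemia, 2% hematocrit final) in Albumax-supplemented RPMI 1640.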
Active calls of the source: *; ? = inconclusive; / = no result given; + = active, no number; [ ] = another dose, or the depositor's remark. Shown are actives, neighbours in structure and some others; about 20% of the full set was active somewhere. Unless noted, calls come from the whole dose curve; as a rule, active = well fitted inhibition curve with a large enough effect; inconclusive = small, poorly fitted or top-dose-only effect, or another doubt; inactive = no such curve, though single readings can be large or run the other way.

SMILES | Shiga toxin inh | Cycloheximide cs | HCMV antiviral | Pf growth 96h | Pf growth 48h
Cc1nc2ccccc2n1CC(=O)NC1CCCCCC1 | 9 | -2 | -62* | ? | -13%
CC1(C)CC(=O)N(c2ccc(C#N)cc2)C(=O)C1 | -11 | -3 | 39 | -19% | 19%
CCN(CC)c1ccc(/C=N/NC(=O)Cc2ccc(OC)c(OC)c2)cc1 | 21 | 1 | 2 | -21% | ?
Cc1cc(Cl)ccc1NC(=S)NC1CCCC1 | 32* | 12* | -12 | -30% | -81%
COc1cc(OC)cc(C(=O)NNC(=O)c2ccc(S(=O)(=O)N(C)c3ccccc3OC)cc2)c1 | -2 | 0 | 3 | 0.083µM* | -82%
CS(=O)(=O)NCCOc1ccc(S(=O)(=O)NCCOc2ccccc2)cc1 | -23 | 8 | -11 | 31% | 10µM*
Cn1nccc1C(=O)NC1CCCc2c1cnn2-c1cc(F)cc(F)c1 (centres undefined) | 54* | 32* | -23 | -5% | ?
[O-][n+]1cccc2c(Br)cc(Br)c(O)c21 | -16 | -2 | -84* | 0% | 12%
O=C(NCCc1cccs1)C1CC(c2c(Cl)cccc2Cl)=NO1 (centres undefined) | 46 | 40* | -13 | ? | 45%
COc1ccccc1N1CCN(CCCCN2C(=O)C3CCCCN3C2=O)CC1 (centres undefined) | / | -1 | / | 8.3µM* | -6%
CN([C@@H](Cc1ccc(OS(=O)(=O)c2cccc3cnccc23)cc1)C(=O)N1CCN(c2ccccc2)CC1)S(=O)(=O)c1cccc2cnccc12 | -2 | -1 | / | 1µM* | 0.93µM*
COc1ccc(C2(C(=O)c3ccccc3)C(=O)c3ccccc3C2=O)cc1 | 37 | 14* | / | 24% | ?
CC(=O)/C(=N/Nc1ccc(C)cc1)Sc1nnc(CCc2ccccc2)n1-c1ccccc1 | -9 | -1 | -10 | -6% | -7%
CCOCC(=O)Nc1nnc(COc2ccc(Cl)cc2)s1 | 12 | 17 | 34 | ? | 19%
COc1ccc(NC(=O)c2cc(C3CC3)nc3c2cnn3C(C)C)cc1OC | / | / | ? | 15µM* | ?
Cn1c(CNc2nc(-c3ccccc3)cs2)nnc1SCC(=O)OC1CCCCC1 | 8 | -3 | -16 | ? | 2.3µM*
COc1ccc(C(C(=O)NCc2ccccc2)N(Cc2cccnc2)C(=O)c2snc(C(N)=O)c2N)cc1OC (centres undefined) | -6 | -2 | -17 | -19% | ?
Cc1ccc(CCNC(=O)c2cc(-c3ccc(Cl)cc3)n[nH]2)cc1 | / | / | 6 | / | /
CCc1c(C)sc(NC(=O)c2cc(-c3cccc(Cl)c3)on2)c1C#N | / | / | -19 | / | /
O=C(c1cc2ccccc2oc1=O)N1CCOCC1 | 73* | 39* | -35 | 25% | 5%
COc1ccc2oc(=O)cc(CN3CCN(c4ccc(F)cc4)CC3)c2c1 | / | / | -17 | / | /
COc1ccccc1-n1ccnc1SCC(=O)NC1CCCC1 | -5 | -1 | 63 | -13% | -5%
Cc1ccccc1OCc1nnc(SCC(=O)Nc2ccc3c(c2)OCO3)n1C | -4 | 1 | 19 | ? | -7%
Cc1ccc2c(c1)c(=O)c(C(=O)c1ccc3c(c1)OCO3)cn2Cc1cccc(F)c1 | / | / | 0 | / | /
Cc1ccc(SCCC(=O)N2CCOCC2)cc1 | 82 | 26* | -27 | / | 54%
SMILES | Shiga toxin inh | Cycloheximide cs | HCMV antiviral | Pf growth 96h | Pf growth 48h
Cc1ccccc1-c1nnn(CC(=O)Nc2ccc3c(c2)OCCO3)n1 | 141* | 58* | -9 | ? | 21%
Cc1cccc(-n2c(SCC(=O)NC3CCCC3)nnc2-c2ccoc2C)c1 | 8 | 10 | -32 | 22% | 13µM*
COC(=O)c1sc(N2C(=O)c3oc4ccccc4c(=O)c3C2c2ccc(O)cc2)nc1C (centres undefined) | / | / | -8 | / | /
CC(C)(C)NC(=O)c1ccnc(C(C)(C)C)c1 | 66 | 9 | 21 | -1% | /
CCn1c(=O)n(CC)c2cc(N3CCCC3)c(NC(=O)c3ccccc3F)cc21 | 6 | -3 | -36 | 1.3µM* | ?
C[C@H]1O[C@@H](O[C@H]2[C@@H](O)C[C@H](O[C@H]3[C@@H](O)C[C@H](O[C@H]4CC[C@@]5(C)[C@H](CC[C@@H]6[C@@H]5CC[C@]5(C)[C@@H](C7=CC(=O)OC7)CC[C@]65O)C4)O[C@@H]3C)O[C@@H]2C)C[C@H](O)[C@@H]1O | -23 | -7 | / | 4.1µM* | ?
CCS(=O)(=O)N1CCN(c2nc(-c3ccccc3)cs2)CC1 | 30 | 18* | -12 | ? | 29%
CCN1CCN(C(=S)Nc2ccc(Cl)cc2Cl)CC1 | 26 | 25* | ? | 56% | /
CCC12CCCN3CCc4c(n(c5ccccc45)C(O)(C(=O)OC)C1)C32 (centres undefined) | 13 | -2 | 12 | -6% | -15%
CC(C)Nc1nc(Cl)nc(NC2CCCCC2)n1 | 14 | 10 | 84 | ? | -6%
CCOC(=O)c1ccccc1NC(=O)c1ccc2c(SCC(=O)O)c3c(nc2c1)CCCC3 | -3 | -2 | ? | ? | 2.3µM*
Cc1ccc(Cl)cc1Nc1sc(C(=O)c2ccccc2)c(N)c1S(=O)(=O)c1ccccc1 | / | / | 16 | / | /
Cc1onc(-c2ccccc2Cl)c1C(=O)Oc1cc(F)cc(F)c1 | / | / | -9 | / | /
Cc1ccc(CNC(C)c2ccccc2)s1 (centres undefined) | / | / | 9 | / | /
COc1ccc(S(=O)(=O)NCc2ccco2)cc1NC(=O)c1ccccc1 | 65* | 47* | -1 | -16% | -7%
O=[N+]([O-])c1cc(/C=N/Nc2nc3ccccc3[nH]2)c(O)cc1O | 104* | 43* | -99* | 0% | 2.1µM*
CCCC(c1nnnn1Cc1ccc(OC)cc1)N1CCC(C(N)=O)CC1 (centres undefined) | -7 | -3 | -2 | 5% | -23%
Oc1c(C(c2ccc(F)cc2)N2CCCC2)sc2nc(-c3ccco3)nn12 (centres undefined) | / | / | 8 | / | /
COc1ccc(N(Cc2cc3ccc(C)cc3[nH]c2=O)C(=O)c2ccco2)cc1 | -28 | -3 | 9 | -29% | 2%
Cn1c(=O)n(CCc2ccccc2)c(=O)c2c1nc1n2CCCN1CCc1ccccc1 | 1 | -2 | -3 | / | 9.3µM*
COc1ccc(CCNS(=O)(=O)c2ccc(F)c(C(=O)Nc3ccc(Cl)cc3)c2)cc1OC | / | / | -31 | / | /
COc1ccc(/C=C/C(=O)Nc2cc(C)nn2-c2nc3ccccc3[nH]2)cc1 | 27 | 21 | -27 | ? | ?
Cc1ccc(N(CC(=O)NCc2ccco2)C(=O)CCC(=O)Nc2nccs2)cc1C | -7 | -3 | 23 | 79% | -10%
CCOc1ccc2oc(C(=O)NCC3CCCO3)c(C)c2c1 (centres undefined) | 88* | 46* | ? | 4% | 23%
Cc1cc(N/C(=N/S(=O)(=O)c2cc(F)ccc2F)c2ccccc2)n(-c2ccccc2)n1 | 16 | 15* | 27 | 12% | ?
CC(=O)c1cnc2nc(SCc3ccc(Cl)cc3)nn2c1C | 10 | 11 | 4 | -12% | -22%

Screening results deposited in PubChem BioAssay by National Center for Advancing Translational Sciences (NCATS).
